20 compounds from PubChem BioAssay (EPA / NIEHS) can be followed below.

Structures are written as SMILES. Records with an inconclusive call do not appear. The source made the active and inactive calls. Rule for the calls, unless noted: active = hit-call score of the fitted dose curve at least 0.9, where 1 is the maximum; inactive = score below 0.9.

Read-out in one assay: not listed separately
As to the kind of experiment: BSK_SAg_PBMCCytotoxicity: PBMC Cytotoxicity Assessment in the BioMAP Diversity Plus: SAg Assay (AID 2283093).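 For AC50: PBMC superantigen activated with SEB plus TSST-1 one hour after compound addition.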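 Note: PBMC viability measured as Alamar Blue reduction fluorescence at 546/580 nm; fitted both ways against DMSO so a hit may be loss or gain of signal.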 Conditions: primary human HUVEC with PBMC. An outline of the steps:
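Alamar Blue reduction (6 h, ex/em 546/580 nm) read after 90 h culture of PBMC pre-dosed 1 h then stimulated with SEB plus TSST-1, 20 ng/mL each. Gain or loss of signal fitted relative to DMSO.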
For the compound `Cc1ccc(Nc2ccc(O)c3c2C(=O)c2ccccc2C3=O)cc1`, the outcome was inactive.
On to `CC(=O)Nc1ccccc1O`, for which the result was inactive.
Turning to `O=C1OC2(c3cc(Br)c(O)c(Br)c3Oc3c2cc(Br)c(O)c3Br)c2c(Cl)c(Cl)c(Cl)c(Cl)c21`, the AC50 (usually the concentration giving half of the maximal activity seen) was 23.5 µM (active).
Take `CC1CCC(C(C)CS)CC1S` (stereo not drawn): the result was inactive.
Still for that read-out and setting: under `COC(=O)c1ccc(C)cc1` stands “inactive”; under `CC(=O)O[C@]1(C(C)=O)CC[C@H]2[C@@H]3C[C@H](C)C4=CC(=O)CC[C@]4(C)[C@H]3CC[C@@]21C`, “inactive”.
For the compound `CC(=O)/C=C/C1=C(C)CCCC1(C)C`, the result was inactive.
Turning to `CCCCC/C=C/C=C/C=O`, the concentration at half-maximal activity (AC50) is 20 µM (active).
On to `c1ccc2sc(SN(C3CCCCC3)C3CCCCC3)nc2c1`, for which the AC50 was 5.28 µM (active).
As for `c1ccc2c(c1)c1cccc3ccc4cccc2c4c31`, the result was inactive.
The same measure, in the same setting: under `O=C(O)c1ccc([N+](=O)[O-])cc1` stands “inactive”; under `CCn1c2ccccc2c2cc(N)ccc21`, “inactive”.
Take `Cc1ccc(O)c(C(C)(C)C)c1`: the AC50 was 35.8 µM (active).
For the compound `CNC[C@H](O)c1cccc(O)c1`, the outcome was inactive.
As to `O=P(c1ccccc1)(c1ccccc1)c1ccccc1`, the result was inactive.

Read-out in a further assay: Interleukin-8 (IL8), CXCL8 (gene 3576)
As to the kind of experiment: BSK_SAg_IL8: BioMAP Diversity Plus: SAg Assay for Interleukin-8 (IL8) Biomarker Activity (AID 2283094). To be noted: primary human HUVEC with PBMC; actives raise or lower the signal. The essentials:
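Chemicals were dosed onto a human endothelial–PBMC co-culture, and IL-8 was quantified by ELISA after 24 h. Both increases and decreases were fitted relative to DMSO.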
In the case of `Cc1ccc(Nc2ccc(O)c3c2C(=O)c2ccccc2C3=O)cc1`, the result was inactive.
On to `CC(=O)Nc1ccccc1O`, for which the result was inactive.
`O=C1OC2(c3cc(Br)c(O)c(Br)c3Oc3c2cc(Br)c(O)c3Br)c2c(Cl)c(Cl)c(Cl)c(Cl)c21`: the result was inactive.
Regarding `CC1CCC(C(C)CS)CC1S` (stereo not drawn), the AC50 was 20 µM (active).
For `COC(=O)c1ccc(C)cc1`, the result was inactive.
Same read-out and setting: to `CC(=O)O[C@]1(C(C)=O)CC[C@H]2[C@@H]3C[C@H](C)C4=CC(=O)CC[C@]4(C)[C@H]3CC[C@@]21C` belongs “inactive”; to `CC(=O)/C=C/C1=C(C)CCCC1(C)C`, “inactive”.
Regarding `CCCCC/C=C/C=C/C=O`, the AC50 is 20 µM (active).
Turning to `c1ccc2sc(SN(C3CCCCC3)C3CCCCC3)nc2c1`, the half-maximal activity concentration (AC50) is 3.23 µM (active).
Regarding `c1ccc2c(c1)c1cccc3ccc4cccc2c4c31`, the result was inactive.
The same measure, in the same setting: under `O=C(O)c1ccc([N+](=O)[O-])cc1` stands “inactive”.
Regarding `CCn1c2ccccc2c2cc(N)ccc21`, the AC50 was 0.0208 µM (active).
As for `Cc1ccc(O)c(C(C)(C)C)c1`, the AC50 is 32.8 µM (active).
Turning to `CNC[C@H](O)c1cccc(O)c1`, the result was inactive.
As to `O=P(c1ccccc1)(c1ccccc1)c1ccccc1`, the outcome was inactive.

Read-out in another assay: not listed separately
The assay is described as follows: BSK_SAg_Proliferation: Cell Proliferation Assessment in the BioMAP Diversity Plus: SAg Assay (AID 2283095).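 Note: relative cell number as total protein by SRB absorbance in sub-confluent culture.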 To be noted: primary human HUVEC with PBMC. An outline of the steps:
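Absorbance of sulforhodamine B at 560 nm reports total protein in a human vascular endothelial/PBMC co-culture after 96 h chemical exposure. Gain or loss of signal is fitted in both directions against DMSO.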
Turning to `Cc1ccc(Nc2ccc(O)c3c2C(=O)c2ccccc2C3=O)cc1`, the result was inactive.
`CC(=O)Nc1ccccc1O`: the outcome was inactive.
`O=C1OC2(c3cc(Br)c(O)c(Br)c3Oc3c2cc(Br)c(O)c3Br)c2c(Cl)c(Cl)c(Cl)c(Cl)c21`: the AC50 was 21.3 µM (active).
With `CC1CCC(C(C)CS)CC1S` (stereo not drawn), the result was inactive.
Turning to `COC(=O)c1ccc(C)cc1`, the result was inactive.
`CC(=O)O[C@]1(C(C)=O)CC[C@H]2[C@@H]3C[C@H](C)C4=CC(=O)CC[C@]4(C)[C@H]3CC[C@@]21C`: the outcome was inactive.
Consider `CC(=O)/C=C/C1=C(C)CCCC1(C)C`, for which the result was inactive.
For `CCCCC/C=C/C=C/C=O`, the AC50 was 14.2 µM (active).
On the same count and under the same terms, to `c1ccc2sc(SN(C3CCCCC3)C3CCCCC3)nc2c1` belongs 11.4 µM (active).
In the case of `c1ccc2c(c1)c1cccc3ccc4cccc2c4c31`, the outcome was inactive.
On the same count and under the same terms, under `O=C(O)c1ccc([N+](=O)[O-])cc1` stands “inactive”; under `CCn1c2ccccc2c2cc(N)ccc21`, “inactive”.
With `Cc1ccc(O)c(C(C)(C)C)c1`, the AC50 was 32 µM (active).
On to `CNC[C@H](O)c1cccc(O)c1`, for which the result was inactive.
On the same count and under the same terms, to `O=P(c1ccccc1)(c1ccccc1)c1ccccc1` belongs “inactive”.

Read-out in another assay: not listed separately
As to the kind of experiment: BSK_SAg_SRB: Viability Assessment in the BioMAP Diversity Plus: SAg Assay (AID 2283096).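 Note: cells read one day after compound addition; hits may be either gain or loss of signal compared with DMSO.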 To be noted: primary human HUVEC with PBMC. The essentials: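 SRB absorbance at 560 nm served as the viability read-out. Cells (HUVEC plus peripheral blood mononuclear cells) were TCA-fixed and stained 24 h post-dosing; activity fitted in both directions against DMSO controls.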
Turning to `Cc1ccc(Nc2ccc(O)c3c2C(=O)c2ccccc2C3=O)cc1`, the outcome was inactive.
Same read-out and setting: to `CC(=O)Nc1ccccc1O` belongs “inactive”.
With `O=C1OC2(c3cc(Br)c(O)c(Br)c3Oc3c2cc(Br)c(O)c3Br)c2c(Cl)c(Cl)c(Cl)c(Cl)c21`, the AC50 was 18.2 µM (active).
With `CC1CCC(C(C)CS)CC1S` (stereo not drawn), the AC50 was 30.7 µM (active).
For the compound `COC(=O)c1ccc(C)cc1`, the outcome was inactive.
The same measure, in the same setting: under `CC(=O)O[C@]1(C(C)=O)CC[C@H]2[C@@H]3C[C@H](C)C4=CC(=O)CC[C@]4(C)[C@H]3CC[C@@]21C` stands “inactive”; under `CC(=O)/C=C/C1=C(C)CCCC1(C)C`, “inactive”.
Take `CCCCC/C=C/C=C/C=O`: the AC50 is 31.5 µM (active).
Consider `c1ccc2sc(SN(C3CCCCC3)C3CCCCC3)nc2c1`, for which the AC50 is 11.4 µM (active).
As to `c1ccc2c(c1)c1cccc3ccc4cccc2c4c31`, the result was inactive.
For the compound `O=C(O)c1ccc([N+](=O)[O-])cc1`, the outcome was inactive.
The same measure, in the same setting: to `CCn1c2ccccc2c2cc(N)ccc21` belongs “inactive”.
Consider `Cc1ccc(O)c(C(C)(C)C)c1`, for which the AC50 is 31.9 µM (active).
Consider `CNC[C@H](O)c1cccc(O)c1`, for which the result was inactive.
Take `O=P(c1ccccc1)(c1ccccc1)c1ccccc1`: the result was inactive.

The target in a further assay is human CYP19A1, CYP19A1 (gene 1588) (UniProt P11511). As to the kind of experiment: NVS_ADME_hCYP19A1: NovaScreen (NVS) CYP450-related Enzyme Activity (ADME) Assay for human CYP19A1 (AID 2283098; active = hit-call score of the fitted dose curve at least 0.9, where 1 is the maximum;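 for AC50: potency for inhibitors seen as loss of fluorescent enzyme signal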).
Chain of human CYP19A1, CYP19A1 (gene 1588) (P11511 whole entry, looked up): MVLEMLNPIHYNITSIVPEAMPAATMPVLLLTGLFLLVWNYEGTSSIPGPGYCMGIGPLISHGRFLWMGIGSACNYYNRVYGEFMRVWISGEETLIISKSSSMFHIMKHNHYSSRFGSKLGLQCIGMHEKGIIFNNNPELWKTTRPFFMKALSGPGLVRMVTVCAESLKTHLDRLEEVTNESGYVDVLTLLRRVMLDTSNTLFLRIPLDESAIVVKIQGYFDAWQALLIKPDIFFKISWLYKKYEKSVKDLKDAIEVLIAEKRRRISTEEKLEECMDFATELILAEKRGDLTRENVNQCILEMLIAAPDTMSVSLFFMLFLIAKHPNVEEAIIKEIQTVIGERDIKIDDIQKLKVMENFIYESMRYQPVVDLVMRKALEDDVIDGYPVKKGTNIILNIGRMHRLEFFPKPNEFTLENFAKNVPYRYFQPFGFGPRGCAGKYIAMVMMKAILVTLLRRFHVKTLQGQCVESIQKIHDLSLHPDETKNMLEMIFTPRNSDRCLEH
Settings: not given
The essentials:
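Primary testing was in duplicate at a single 10 uM concentration, with actives followed up in concentration-response series. Fluorescence read-out of recombinant enzyme activity at 0.5 h, cell-free. Acetonitrile was the negative-control baseline.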
On to `CCCCCCCCCCCCCOS(=O)(=O)O`, for which the compound was called inactive.
As for `CN(C)CCCN`, the call was inactive.
Regarding `Cc1ccc(C(C)C)cc1O`, the AC50 is 3.83 µM (active).
The same measure, in the same setting: under `CCCCCCCCCCCCCCCC(=O)OC[C@H](O)[C@H]1OC(=O)C(O)=C1O` stands 2.33 µM (active).

For the next assay, the target named is human CYP2C9, CYP2C9 (gene 1559) (UniProt P11712). The assay is described as follows: NVS_ADME_hCYP2C9: NovaScreen (NVS) CYP450-related Enzyme Activity (ADME) Assay for human CYP2C9 (AID 2283108; active = hit-call score of the fitted dose curve at least 0.9, where 1 is the maximum).
Chain of human CYP2C9, CYP2C9 (gene 1559) (P11712 whole entry, looked up): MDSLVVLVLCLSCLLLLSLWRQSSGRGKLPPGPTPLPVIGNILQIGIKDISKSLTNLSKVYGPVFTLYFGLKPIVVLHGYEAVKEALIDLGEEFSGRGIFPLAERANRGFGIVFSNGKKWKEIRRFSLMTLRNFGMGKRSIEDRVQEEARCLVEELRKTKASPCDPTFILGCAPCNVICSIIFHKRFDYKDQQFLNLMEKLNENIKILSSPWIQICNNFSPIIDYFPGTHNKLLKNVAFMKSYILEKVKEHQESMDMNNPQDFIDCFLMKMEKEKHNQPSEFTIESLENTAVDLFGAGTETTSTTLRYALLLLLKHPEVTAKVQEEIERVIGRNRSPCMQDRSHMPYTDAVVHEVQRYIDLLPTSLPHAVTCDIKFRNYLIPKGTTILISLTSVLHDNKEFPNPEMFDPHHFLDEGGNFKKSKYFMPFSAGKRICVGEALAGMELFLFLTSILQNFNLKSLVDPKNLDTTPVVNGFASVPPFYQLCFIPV
Settings: not given
The essentials: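 Fluorescence readout of CYP2C9 activity (SF9-expressed human enzyme) at 0.75 h. The primary screen used 10 uM in duplicate, with concentration-response follow-up for actives; acetonitrile was the negative control.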
Consider `Nc1ccc(F)c([N+](=O)[O-])c1`, for which the call was inactive.
`CC(=O)O[C@]1(C(C)=O)CC[C@H]2[C@@H]3C[C@H](C)C4=CC(=O)CC[C@]4(C)[C@H]3CC[C@@]21C`: the AC50 was 0.119 µM (active).
In the case of `CCn1c2ccccc2c2cc(N)ccc21`, the AC50 was 0.405 µM (active).
Still for that read-out and setting: to `O=P(c1ccccc1)(c1ccccc1)c1ccccc1` belongs 3.19 µM (active).
